According to the supplement of paper PMC3545927:
The list shows a part of the results. How many sequences the whole screen found active is unknown.

Molecular target: furin, P09958
Assay: furin cleavage Z-score vs untreated control; higher = more cleavage, active = 3.5 or more, inactive = 1 or less, 8 variable residues between constant flanks
How it was run: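 Peptides 8 residues long, fused to a cDNA oligonucleotide, were fixed to magnetic beads by the N-terminus and exposed to purified furin. The 0.01 ml reactions contained 50 mM HEPES pH 7.5 with CaCl2 and NaCl at 1:10 enzyme:substrate and ran 7.5, 15 or 30 min. For the cleavage Z-score, log counts of sequenced released DNA were compared with furin-free reactions, lowess-adjusted and scaled by median absolute deviation.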

Chain of furin, P09958 (P09958 whole entry): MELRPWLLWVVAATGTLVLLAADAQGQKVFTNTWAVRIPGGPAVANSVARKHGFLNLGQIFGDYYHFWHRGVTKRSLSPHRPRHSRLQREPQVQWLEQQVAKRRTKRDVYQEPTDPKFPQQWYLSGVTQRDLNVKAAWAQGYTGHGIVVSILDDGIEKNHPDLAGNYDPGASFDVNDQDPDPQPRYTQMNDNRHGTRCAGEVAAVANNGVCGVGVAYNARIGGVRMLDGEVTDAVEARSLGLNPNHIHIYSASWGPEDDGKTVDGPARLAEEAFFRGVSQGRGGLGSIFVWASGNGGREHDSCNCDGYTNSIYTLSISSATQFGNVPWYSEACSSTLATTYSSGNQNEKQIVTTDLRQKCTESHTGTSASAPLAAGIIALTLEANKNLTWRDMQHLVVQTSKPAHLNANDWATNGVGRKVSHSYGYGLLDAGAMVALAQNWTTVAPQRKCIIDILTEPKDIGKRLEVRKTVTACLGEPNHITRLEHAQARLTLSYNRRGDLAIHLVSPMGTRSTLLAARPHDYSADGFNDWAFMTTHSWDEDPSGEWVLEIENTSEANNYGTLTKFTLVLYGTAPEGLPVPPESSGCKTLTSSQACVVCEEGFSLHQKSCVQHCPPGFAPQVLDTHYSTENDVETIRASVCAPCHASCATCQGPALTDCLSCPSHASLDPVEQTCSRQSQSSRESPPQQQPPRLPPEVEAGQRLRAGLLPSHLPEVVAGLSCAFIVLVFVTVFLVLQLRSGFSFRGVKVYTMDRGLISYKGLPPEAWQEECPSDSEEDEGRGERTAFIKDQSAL

Sequence | furin cleavage Z-score (7.5 min) | furin cleavage Z-score (15 min) | furin cleavage Z-score (30 min)
CATPCTCGSSAGNASASA [HC721] | -1.49 (inactive) | -2.13 (inactive) | -1.32 (inactive)
CAEECSQHLPAGNASASA [HC1015] | 0.447 (inactive) | 0.0813 (inactive) | -0.935 (inactive)
CALRAYMNTPAGNASASA [HC930] | 0.0194 (inactive) | -1.18 (inactive) | 0.0807 (inactive)
CATTTRKNRSAGNASASA [FS-1498] | 8.64 (active) | 11 (active) | 7.73 (active)
CAPRARSRRSAGNASASA [FS-1053] | 9.77 (active) | 10.8 (active) | 8.95 (active)
CATTTCSGSWAGNASASA [HC1878] | -0.962 (inactive) | 0.367 (inactive) | -0.313 (inactive)
CAEEIRVNRSAGNASASA [FS-229] | 2.33 | 0.724 (inactive) | 1.69
CAPRAAERRSAGNASASA [FS-74] | -1.2 (inactive) | -1.99 (inactive) | -1.56 (inactive)
CAPRARKNRSAGNASASA [FS-949] | 12.3 (active) | 12.6 (active) | 8.81 (active)
CALRARKNRSAGNASASA [FS-942] | 8.1 (active) | 8.12 (active) | 6.93 (active)
CAEVVTSTHVAGNASASA [HC2235] | -0.582 (inactive) | 0.167 (inactive) | -1.55 (inactive)
CAVCGDDLVVAGNASASA [HC1528] | -2.27 (inactive) | -1.44 (inactive) | -0.381 (inactive)
CADLVVICESAGNASASA [HC1530] | 0.357 (inactive) | -1.48 (inactive) | 1.02
CAPPGSVTVPAGNASASA [HC836] | 0.584 (inactive) | 0.308 (inactive) | -0.638 (inactive)
CAKVVTSTWVAGNASASA [HC2154] | -1.02 (inactive) | 1.09 | -1.67 (inactive)
CATTPCMGSWAGNASASA [HC68] | 1.12 | 0.786 (inactive) | -0.593 (inactive)
CATTPCWGSWAGNASASA [HC67] | 0.261 (inactive) | 1.14 | 1.23
CATTPCIGSWAGNASASA [HC65] | 0.499 (inactive) | 3.77 (active) | 2
CASDSRHSRQAGNASASA [FS-1612] | 0.00727 (inactive) | 0.0993 (inactive) | 0.17 (inactive)
CAEKRRSADIAGNASASA [FS-2630] | -0.771 (inactive) | -1.51 (inactive) | -0.666 (inactive)
CAALDRTKRQAGNASASA [FS-579] | 11.8 (active) | 12.8 (active) | 11 (active)
CAEKTRHARQAGNASASA [FS-1520] | 8.09 (active) | 8.28 (active) | 7.03 (active)
CAGKSRNKRQAGNASASA [FS-243] | 10.4 (active) | 10.6 (active) | 10.1 (active)
CAAMGRGKRQAGNASASA [FS-1184] | 9.02 (active) | 8.89 (active) | 8.8 (active)
CAAGVAGALVAGNASASA [HC1089] | -0.652 (inactive) | -0.752 (inactive) | 0.946 (inactive)
CAGPGEGAVQAGNASASA [HC1114] | -0.225 (inactive) | -1.41 (inactive) | -1.21 (inactive)
CAHIDAHFLSAGNASASA [HC944] | -0.528 (inactive) | -1.68 (inactive) | -0.674 (inactive)
CAGCSFSIFLAGNASASA [HC246] | -1.55 (inactive) | -1.86 (inactive) | 0.305 (inactive)
